Consider eight molecules from PubChem BioAssay (Tox21).

For assay [1], the target named is Aryl hydrocarbon receptor (Homo sapiens) (UniProt P35869). Put plainly: qHTS assay to identify small molecule that activate the aryl hydrocarbon receptor (AhR) signaling pathway (AID 743085).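 Further: HG2L7.5c1 human HepG2 liver cells with stably integrated DRE-driven firefly reporter; series mostly up to about 70 µM; nearly all actives have a fitted effect of over 15% in size.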 An outline of the steps:
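HepG2 cells (HG2L7.5c1) stably carrying a firefly luciferase reporter driven by 20 dioxin responsive elements were exposed to compound for 24 h at 37C after a 5 h settling period; luminescence rise (ONE-Glo) indicated activation.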

Assay [2] in a line: qHTS assay to identify small molecule that activate the aryl hydrocarbon receptor (AhR) signaling pathway - cell viability counter screen (AID 743086). Further: nearly all actives have a fitted effect of over 45% in size. Further: potency means the concentration at half of the fitted maximal effect. An outline of the steps:
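Cytotoxicity counter screen: CellTiter-Fluor signal (30 min, 37 C) in 4000 HepG2 cells/well carrying the DRE-luciferase reporter, following 24 h compound exposure at 37 C.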

Assay [3] has as its target Peroxisome proliferator-activated receptor gamma (Homo sapiens) (UniProt P37231). The assay is described as follows: qHTS assay to identify small molecule agonists of the peroxisome proliferator-activated receptor gamma (PPARg) signaling pathway (AID 743094; active means well fitted activation curve with a large enough effect in the signal ratio in the repeat runs, not every such curve was filed as active; the % refers to the signal ratio). In short, it runs like this:
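Cells from the PPARg UAS-bla HEK293H line are plated and incubated 5 h at 37C. Compounds in DMSO are pinned in and left 17 h at 37C. LiveBLAzer B/G substrate is then added for 1 h at room temperature before fluorescence is measured.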

A short description of assay [4]: qHTS assay to identify small molecule antagonists of the peroxisome proliferator-activated receptor gamma (PPARg) signaling pathway - cell viability counter screen (AID 743194). Further: nearly all actives have a fitted effect of over 55% in size. Further: potency means the concentration at half of the fitted maximal effect. The note with it: Potency: co-treated with 50 nM rosiglitazone. An outline of the steps:
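Viability was measured as CellTiter-Glo luminescence in GeneBLAzer PPARg UAS-bla HEK293H cells. These cells had been exposed 17 h at 37 C to compounds together with rosiglitazone at 50 nM final, with the beta-lactamase readout taken in the same wells.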

Assay [5] can be described thus: qHTS assay for small molecule agonists of the antioxidant response element (ARE) signaling pathway - cell viability counter screen (AID 743203; calls by dose curve; further: nearly all actives have a fitted effect of over 55% in size; further: potency means the concentration at half of the fitted maximal effect). An outline of the steps: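 Cytotoxicity was tested in parallel with the ARE reporter screen. ARE-bla HepG2 cells were exposed to compounds for 16 hrs, and viability was taken from CellTiter-Glo luminescence.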
Assay [6] is described as follows: qHTS assay for small molecule activators of the heat shock response signaling pathway - cell viability counter screen (AID 743209). Further: nearly all actives have a fitted effect of over 50% in size. An outline of the steps:
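Cytotoxicity counter screen run in parallel with the HSE beta-lactamase reporter, using the same wells. HeLa HSE-bla cells received compound for 5 h at 37 C; ATP-based CellTiter-Glo luminescence was measured after 30 min at room temperature.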

Assay [7] in a line: qHTS assay to identify small molecule agonists of the peroxisome proliferator-activated receptor delta (PPARd) signaling pathway - cell viability counter screen (AID 743211). Further: nearly all actives have a fitted effect of over 55% in size. Further: potency means the concentration at half of the fitted maximal effect. In short, it runs like this:
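PPARd-bla HEK293H cells (UAS-beta-lactamase reporter) were treated with compounds for 17 h at 37 C. Viability was then read in the same wells by CellTiter-Glo luminescence after 30 min at room temperature.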

A short description of assay [8]: qHTS assay to identify small molecule antagonists of the peroxisome proliferator-activated receptor delta (PPARd) signaling pathway - cell viability counter screen (AID 743213). Further: nearly all actives have a fitted effect of over 50% in size. Further: potency means the concentration at half of the fitted maximal effect. In short, it runs like this:
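Viability counter-screen, qHTS format: PPARd-bla HEK293H, L165041 300 nM final, 17 h compound exposure at 37 C, CellTiter-Glo luminescence after 30 min RT.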

The target in assay [9] is Bile acid receptor (Homo sapiens) (UniProt Q96RI1). The assay is described as follows: qHTS assay to identify small molecule antagonists of the farnesoid-X-receptor (FXR) signaling pathway (AID 743217; active means well fitted inhibition curve with a large enough effect in the signal ratio in the repeat runs, not every such curve was filed as active; the % refers to the signal ratio). In short, it runs like this:
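Cells carrying a UAS-driven beta-lactamase reporter (GeneBLAzer FXR-UAS-bla HEK 293T) were plated and rested 5 h at 37 °C. Compounds in DMSO were added alongside chenodeoxycholic acid agonist at 50 uM final and left 16 h at 37 °C before FRET substrate readout.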

The nature of assay [10]: qHTS assay to identify small molecule agonists of the farnesoid-X-receptor (FXR) signaling pathway - cell viability counter screen (AID 743218). Further: nearly all actives have a fitted effect of over 45% in size. Further: potency means the concentration at half of the fitted maximal effect. An outline of the steps: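 Cells were seeded, left 5 h at 37 C and 5% CO2, then dosed with compound in DMSO for 16 h. After the beta-lactamase FRET read, CellTiter-Glo was added and luminescence measured 30 min later.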
Assay [11] deals with Bile acid receptor (Homo sapiens) (UniProt Q96RI1). The assay is described as follows: qHTS assay to identify small molecule agonists of the farnesoid-X-receptor (FXR) signaling pathway (AID 743220; active means well fitted activation curve with a large enough effect in the signal ratio in the repeat runs, not every such curve was filed as active; the % refers to the signal ratio). In short, it runs like this:
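FXR-UAS-bla HEK 293T cells carrying a UAS-driven beta-lactamase reporter were plated for 5 h at 37C/5% CO2, then exposed to DMSO-dissolved Tox21 10K compounds for 16 h at 37C. A LiveBLAzer B/G FRET substrate was loaded for 2 h at room temperature before fluorescence reading.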

Assay [12] in a line: qHTS assay to identify small molecule antagonists of the farnesoid-X-receptor (FXR) signaling pathway - cell viability counter screen (AID 743221; active means well fitted cell-killing curve with a large enough effect in the repeat runs, not every such curve was filed as active; further: nearly all actives have a fitted effect of over 50% in size; further: potency means the concentration at half of the fitted maximal effect). In short, it runs like this: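 FXR-UAS-bla HEK 293T cells were treated with test compounds plus chenodeoxycholic acid (50 uM final) for 16 h at 37 C. Cell viability in the same wells was then read as CellTiter-Glo luminescence after 30 min at room temperature.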

For assay [13], the target named is Vitamin D3 receptor (Homo sapiens) (UniProt P11473). Put plainly: qHTS assay to identify small molecule agonists of the vitamin D receptor (VDR) signaling pathway (AID 743222; calls by dose curve). An outline of the steps: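 Cells carrying a VDR-driven beta-lactamase reporter are seeded at 2,000 per well and rested 4 h. Compounds in DMSO are added for 16 h at 37C, and FRET substrate fluorescence is measured after 2 h at room temperature.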
Sequence of Vitamin D3 receptor (Homo sapiens) (P11473 whole entry, looked up): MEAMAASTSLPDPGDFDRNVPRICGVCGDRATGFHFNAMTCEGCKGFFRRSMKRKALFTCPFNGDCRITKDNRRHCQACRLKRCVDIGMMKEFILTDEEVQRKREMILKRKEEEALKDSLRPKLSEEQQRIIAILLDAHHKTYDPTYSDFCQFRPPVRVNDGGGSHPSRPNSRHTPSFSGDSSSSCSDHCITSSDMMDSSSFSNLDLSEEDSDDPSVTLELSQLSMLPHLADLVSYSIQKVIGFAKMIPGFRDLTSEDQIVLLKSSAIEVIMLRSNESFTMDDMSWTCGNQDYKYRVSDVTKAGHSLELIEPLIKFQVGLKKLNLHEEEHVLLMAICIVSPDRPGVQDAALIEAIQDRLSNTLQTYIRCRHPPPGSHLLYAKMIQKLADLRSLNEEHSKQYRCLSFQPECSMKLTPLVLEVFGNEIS

Assay [14] can be described thus: qHTS assay to identify small molecule agonists of the vitamin D receptor (VDR) signaling pathway - cell viability counter screen (AID 743224). Further: nearly all actives have a fitted effect of over 50% in size. Further: potency means the concentration at half of the fitted maximal effect. In short, it runs like this: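 Cells: VDR-bla, 2,000/well, settled 4 h. Treatment: compounds in DMSO, 16 h, 37C/5% CO2. Readout: CellTiter-Glo luminescence after 30 min RT.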
Assay [15] in a line: qHTS assay for small molecule activators of the heat shock response signaling pathway (AID 743210; active means well fitted activation curve with a large enough effect in the signal ratio in the repeat runs, with a control signal flat, not every such curve was filed as active; the % refers to the signal ratio; further: series mostly up to about 63 µM). An outline of the steps: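 Compound exposure lasted 5 h at 37 C in HeLa cells carrying a heat-shock-element-driven beta-lactamase reporter. Read-out: fluorescence intensity after 2.5 h room-temperature loading with LiveBLAzer B/G FRET substrate.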
Assay [16] has as its target Peroxisome proliferator-activated receptor delta (Homo sapiens) (UniProt Q03181). Put plainly: qHTS assay to identify small molecule agonists of the peroxisome proliferator-activated receptor delta (PPARd) signaling pathway (AID 743212; calls by dose curve). An outline of the steps: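 Beta-lactamase reporter readout: a ratiometric FRET signal from the LiveBLAzer substrate after 2 h at room temperature. Compound exposure at 37 °C in PPARδ-bla HEK293H cells driven by an upstream activator sequence.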

For assay [17] the target is unchanged. The assay is described as follows: qHTS assay to identify small molecule antagonists of the peroxisome proliferator-activated receptor delta (PPARd) signaling pathway (AID 743215; active means well fitted inhibition curve with a large enough effect in the signal ratio in the repeat runs, not every such curve was filed as active; the % refers to the signal ratio;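 further: cells stimulated with agonist L165041 at 300 nM final during compound exposure; series mostly up to about 62 µM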). An outline of the steps:
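Cells: HEK293H with a UAS-driven beta-lactamase reporter responsive to PPARd. Compounds were co-added with L165041 (300 nM, final) and incubated 17 h at 37 C before a 2 h room-temperature FRET substrate step and fluorescence reading.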

For assay [18], the target named is Vitamin D3 receptor (Homo sapiens) (UniProt P11473). Put plainly: qHTS assay to identify small molecule antagonists of the vitamin D receptor (VDR) signaling pathway (AID 743223; active means well fitted inhibition curve with a large enough effect in the signal ratio in the repeat runs, not every such curve was filed as active; the % refers to the signal ratio). In short, it runs like this:
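VDR-bla cells were plated, incubated 4 h at 37C, then given compound and 1alpha,25-dihydroxyvitamin D3 (3 nM final). After 16 h at 37C, LiveBLAzer B/G FRET substrate was added for 2 h at room temperature and fluorescence read.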

Where “and” joins values, the source holds several entries; their conditions need not be identical. Equal entries are not always repeated. Inconclusive results are not listed. More than one record can exist for a structure, and the calls need not agree. Calls of active or inactive are those of the source. Unless noted, the call rests on the fitted dose curve; in most records, active means well fitted curve in the direction sought with a large enough effect in the repeat runs; inconclusive means weak or mixed curves; inactive means no such curve, though single readings can be large; an effect the other way counts as inactive or inconclusive.

Sequence of Aryl hydrocarbon receptor (Homo sapiens) (P35869 whole entry, looked up): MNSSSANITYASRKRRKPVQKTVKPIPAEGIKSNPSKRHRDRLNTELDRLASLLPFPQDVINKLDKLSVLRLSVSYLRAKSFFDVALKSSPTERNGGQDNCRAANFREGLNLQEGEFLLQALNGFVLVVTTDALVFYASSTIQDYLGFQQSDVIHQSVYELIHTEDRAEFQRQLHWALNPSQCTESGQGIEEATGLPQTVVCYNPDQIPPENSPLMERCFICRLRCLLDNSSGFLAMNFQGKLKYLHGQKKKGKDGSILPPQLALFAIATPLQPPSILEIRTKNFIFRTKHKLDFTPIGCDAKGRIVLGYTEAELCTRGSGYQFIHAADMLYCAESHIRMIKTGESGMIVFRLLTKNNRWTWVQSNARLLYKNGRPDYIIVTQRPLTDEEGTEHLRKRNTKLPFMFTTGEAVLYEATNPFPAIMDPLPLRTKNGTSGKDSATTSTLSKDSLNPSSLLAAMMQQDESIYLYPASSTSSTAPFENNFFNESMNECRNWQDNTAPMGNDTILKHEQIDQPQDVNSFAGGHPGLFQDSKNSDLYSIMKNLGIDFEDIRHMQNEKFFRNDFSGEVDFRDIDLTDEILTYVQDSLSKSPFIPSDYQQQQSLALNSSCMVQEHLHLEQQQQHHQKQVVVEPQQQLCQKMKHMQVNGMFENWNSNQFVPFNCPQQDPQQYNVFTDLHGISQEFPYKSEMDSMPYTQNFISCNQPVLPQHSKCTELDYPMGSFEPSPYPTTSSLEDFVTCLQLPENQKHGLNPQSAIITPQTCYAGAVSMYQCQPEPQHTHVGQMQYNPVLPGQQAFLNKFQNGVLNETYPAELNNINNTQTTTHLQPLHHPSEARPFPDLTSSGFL
Sequence of Peroxisome proliferator-activated receptor gamma (Homo sapiens) (P37231 whole entry, looked up): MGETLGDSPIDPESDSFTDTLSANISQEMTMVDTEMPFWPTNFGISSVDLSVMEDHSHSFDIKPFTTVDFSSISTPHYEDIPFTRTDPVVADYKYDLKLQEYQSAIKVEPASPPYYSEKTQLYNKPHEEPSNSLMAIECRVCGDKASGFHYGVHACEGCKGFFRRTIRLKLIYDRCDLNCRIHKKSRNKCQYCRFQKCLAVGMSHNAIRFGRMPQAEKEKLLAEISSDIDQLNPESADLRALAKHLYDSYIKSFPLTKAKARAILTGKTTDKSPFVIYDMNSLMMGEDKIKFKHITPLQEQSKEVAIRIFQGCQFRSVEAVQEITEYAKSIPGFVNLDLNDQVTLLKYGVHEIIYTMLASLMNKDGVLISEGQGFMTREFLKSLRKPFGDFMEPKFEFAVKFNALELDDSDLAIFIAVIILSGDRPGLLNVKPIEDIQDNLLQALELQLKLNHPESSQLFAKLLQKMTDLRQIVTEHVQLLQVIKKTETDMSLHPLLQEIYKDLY
Sequence of Peroxisome proliferator-activated receptor delta (Homo sapiens) (Q03181 whole entry, looked up): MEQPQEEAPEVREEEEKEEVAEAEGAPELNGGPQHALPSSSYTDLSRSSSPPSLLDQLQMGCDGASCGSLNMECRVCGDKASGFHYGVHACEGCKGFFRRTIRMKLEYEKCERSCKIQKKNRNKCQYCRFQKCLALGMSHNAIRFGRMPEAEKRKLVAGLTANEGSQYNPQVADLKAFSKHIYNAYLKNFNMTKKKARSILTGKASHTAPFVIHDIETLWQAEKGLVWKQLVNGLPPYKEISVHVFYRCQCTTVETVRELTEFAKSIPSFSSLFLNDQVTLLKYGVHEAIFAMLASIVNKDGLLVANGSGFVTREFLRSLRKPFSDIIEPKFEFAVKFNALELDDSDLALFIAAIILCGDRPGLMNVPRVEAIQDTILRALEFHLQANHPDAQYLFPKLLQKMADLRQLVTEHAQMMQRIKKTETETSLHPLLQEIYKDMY
Sequence of Bile acid receptor (Homo sapiens) (Q96RI1 whole entry, looked up): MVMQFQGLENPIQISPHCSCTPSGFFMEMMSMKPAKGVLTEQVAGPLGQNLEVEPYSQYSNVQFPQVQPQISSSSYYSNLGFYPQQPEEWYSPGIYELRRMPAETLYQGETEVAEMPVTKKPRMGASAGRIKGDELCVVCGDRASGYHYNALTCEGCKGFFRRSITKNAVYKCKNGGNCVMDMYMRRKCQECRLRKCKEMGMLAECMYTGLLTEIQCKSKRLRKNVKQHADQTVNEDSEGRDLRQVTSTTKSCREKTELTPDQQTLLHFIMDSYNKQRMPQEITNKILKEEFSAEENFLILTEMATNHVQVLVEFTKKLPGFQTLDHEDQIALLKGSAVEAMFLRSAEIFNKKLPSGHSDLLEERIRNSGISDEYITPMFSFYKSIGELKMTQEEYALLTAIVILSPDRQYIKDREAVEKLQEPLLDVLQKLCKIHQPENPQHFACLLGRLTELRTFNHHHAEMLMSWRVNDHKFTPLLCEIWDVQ

For `CCSC(=O)Cl`, the Potency result in [1], in assay [2], in assay [4], in [5], in assay [6] and in assay [7] was “inactive” in each case. Also, the Potency entry in assay [8], in assay [10], in [12] and in assay [14] was “inactive” each time. The result in assay [3], in assay [9], in [11] and in assay [13] was inactive.

Consider `CCOC(=O)N(C)N=O`, for which the Potency result in [1], in assay [2], in [4], in assay [15], in [7] and in assay [8] was “inactive” throughout. Also, the Potency entry in [17], in assay [10], in assay [12] and in assay [14] was “inactive” each time. Besides, the outcome in assay [3], in [16], in assay [13] and in assay [18] was inactive.

With `COC(=O)[C@@H](N)CCCN/C(N)=N/[N+](=O)[O-]`, the Potency entry in assay [1], in assay [2], in [4], in [5], in assay [6] and in assay [15] was “inactive” throughout. Also, the Potency result in [7], in assay [8], in assay [17], in assay [12] and in [14] was “inactive” in each case. The molecule was called inactive in [3], in [16], in assay [9] and in assay [11].

For the molecule `CCOC(=O)CCl`, the Potency result in [1], in [2], in assay [4], in assay [5], in assay [6] and in [15] was “inactive” each time. Besides, the Potency entry in [7], in assay [8], in assay [17], in assay [10], in [12] and in assay [14] was “inactive” each time. The call in assay [3], in assay [16], in [9], in assay [11], in [13] and in assay [18] was inactive.

Turning to `O=C(CCl)NCO`, the Potency result in [1], in assay [2], in [4], in assay [5], in [6] and in assay [15] was “inactive” throughout. Moreover, the Potency entry in assay [7], in assay [8], in [17], in assay [10] and in assay [12] was “inactive” each time. Besides, the molecule was classed as inactive in [3], in [16] and in assay [13].

Turning to `CC(C)[N+](C)(CCC(C(N)=O)(c1ccccc1)c1ccccc1)C(C)C`, the Potency entry in assay [1], in assay [2], in assay [4], in assay [5], in assay [6] and in assay [15] was “inactive” throughout. In addition, the Potency entry in assay [7], in [8], in assay [12] and in assay [14] was “inactive” in each case. For the same molecule, the molecule was classed as inactive in assay [3].

With `CCCCCCC(=O)CCCCCC/C=C/C[C@@H](O)[C@H](O)[C@@](N)(CO)C(=O)O`, the Potency result in assay [1], in assay [2], in assay [4], in [6], in assay [15] and in [7] was “inactive” each time. Besides, the Potency entry in assay [8], in [17], in [12] and in [14] was “inactive” in each case. The outcome in [3], in [16], in assay [13] and in assay [18] was inactive.

Consider `O=C1C2CC=CCC2C(=O)N1SC(Cl)(Cl)Cl` (centres undefined), for which the Potency result in [1] and in assay [6] was “inactive” each time. In addition, the Potency result in assay [2] was “inactive and 42.6 µM (active)”; in assay [4], 3.83 µM (active); in assay [5], “inactive and 23.9 µM (active)”; in assay [7], “inactive and 10.8 µM (active)”; in assay [8], “inactive and 12.1 µM (active)”; in assay [10] it was “inactive and 21.5 µM (active)”. The Potency entry was “inactive and 42.9 µM (active)” in assay [12]; “inactive and 6.81 µM (active)” in [14]. Further, the outcome in assay [3], in [16], in [13] and in assay [18] was inactive.
